We go through 96 compounds from PubChem BioAssay AID624330 (Southern Research Specialized Biocontainment Screening …, 2012).

The campaign covered roughly 340,000 compounds. About 2,100 (0.62%) were called active. Not all results are given here. Results with a measured potency or affinity are listed apart. Unmarked numbers belong to inactive results.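 The calls were made as follows: active = first-screen hits whose inhibition reached a set limit at any dose in the follow-up dose series; inconclusive = inhibition above the set first-screen limit but never retested; inactive = the rest.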

The target of the assay is Rac GTPase-activating protein 1 (Homo sapiens) (UniProt Q9H0H5). The experiment in a line: blockers of MgcRacGAP-driven Rac1 GTP hydrolysis – biochemical, ADP Hunter fluorescence, primary and confirmatory, confirmation (AID 624330).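 Also: fluorescence reports GDP produced by GAP-driven GTP hydrolysis.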 The note with it: MgcRacGAP-stimulated Rac1 GTP hydrolysis, at 30 µM, hits give high values, GST-tagged Rac1 F28L mutant substrate.
Rac GTPase-activating protein 1 (Homo sapiens), sequence (Q9H0H5 whole entry, looked up): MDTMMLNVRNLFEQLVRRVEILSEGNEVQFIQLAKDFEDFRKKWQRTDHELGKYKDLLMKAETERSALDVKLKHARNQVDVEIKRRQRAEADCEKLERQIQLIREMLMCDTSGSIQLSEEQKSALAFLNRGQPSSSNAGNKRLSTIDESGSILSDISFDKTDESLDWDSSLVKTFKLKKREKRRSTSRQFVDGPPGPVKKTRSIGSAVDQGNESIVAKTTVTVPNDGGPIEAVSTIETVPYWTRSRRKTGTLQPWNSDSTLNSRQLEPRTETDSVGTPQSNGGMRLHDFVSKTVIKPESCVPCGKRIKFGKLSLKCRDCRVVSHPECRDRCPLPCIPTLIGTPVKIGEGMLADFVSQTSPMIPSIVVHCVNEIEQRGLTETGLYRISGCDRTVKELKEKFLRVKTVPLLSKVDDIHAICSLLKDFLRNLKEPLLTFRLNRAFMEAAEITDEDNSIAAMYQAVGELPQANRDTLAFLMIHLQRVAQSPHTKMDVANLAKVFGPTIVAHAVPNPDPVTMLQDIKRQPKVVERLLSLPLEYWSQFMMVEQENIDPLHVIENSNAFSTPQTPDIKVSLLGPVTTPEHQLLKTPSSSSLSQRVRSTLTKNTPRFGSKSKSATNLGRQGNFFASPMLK
As usually defined, the inhibition is the relative decrease from the control value, in per cent. For the compound `CC(C)Cn1c(=O)c(-[n+]2ccccc2)c([O-])c2ccccc21`, the inhibition is 12.6%.

In the case of `O=C(OCc1ccccc1)N1CCC2CC1c1cc(Cl)ccc12` (stereo unspecified), the inhibition was 2.05%. Consider `Cc1nn(-c2ncc(C(F)(F)F)cc2Cl)c(=O)n1-c1ccccc1Cl`, for which the inhibition was 5.45%. In the case of `CCCS(=O)(=O)NCc1cn2cccc(C)c2n1` it was 4.87%.

For `CC(=O)N1CCN(c2ccc([N+](=O)[O-])c(NCC3CCCO3)c2)CC1` (stereo unspecified), the inhibition is 7.45%. In the case of `COc1cc(C(=O)OCn2nnc3ccccc3c2=O)cc(OC)c1OC` it was 5.8%.

As for `COc1ccc(NC(=O)c2noc3c2CCC3)cc1`, the inhibition was 14.6%.

For `COc1ccc(C2C3=C(CC(C)(C)CC3=O)Oc3ncn4nc(-c5cccnc5)nc4c32)cc1` (stereo unspecified), the inhibition was 1.38%. In the case of `O=C(CCCc1c[nH]c2ccccc12)N[C@@H](Cc1c[nH]c2ccccc12)C(=O)O` it was 9.15%. With `COc1cccc(CNC(=O)C2CCCN(S(C)(=O)=O)C2)c1` (stereo unspecified), the inhibition is -2.27%.

With `CC(C)(C)c1nc2ccc(NS(=O)(=O)c3ccc(F)c(F)c3F)cc2[nH]1`, the inhibition was -2.67%.

With `CS(=O)(=O)Nc1ccc(C(=O)Nc2ccccc2Sc2ccccc2)cc1`, the inhibition is 9.8%. As for `Cc1nc(CN(C)Cc2nc(Cc3cccc(F)c3)no2)cs1`, the figure is 5.6%; as for `O=S(=O)(NC(=NC1CCCCC1)c1ccccc1)c1ccccc1`, 4.1%; as for `Cc1ncsc1CCC(=O)N1CCCC(Nc2ccc(C(C)C)cc2)C1` (stereo unspecified), 5.76%. In the case of `Cc1ccc(NC2CCCN(C(=O)CCc3scnc3C)C2)cc1C` (stereo unspecified) it was 10.7%. In the case of `Cc1ccc(NC2CCCN(C(=O)CCc3cn[nH]c3)C2)cc1C` (stereo unspecified) it was 14.1%; in that of `COc1ccc(CCC(=O)N2CCCC(Nc3ccc(OC)cc3)C2)cc1` (stereo unspecified), -28.9%. Take `COc1ccc(CCC(=O)N2CCCC(Nc3ccccc3)C2)cc1OC` (stereo unspecified): the inhibition is 3.2%. As for `COc1ccc(NC2CCCN(C(=O)CCc3cccc(Cl)c3)C2)cc1` (stereo unspecified), the figure is -4.43%. In the case of `CC(C)c1ccc(NC2CCCN(C(=O)CCc3cn[nH]c3)C2)cc1` (stereo unspecified) it was 11.8%; in that of `O=C(CCc1ccccc1)N1CCCC(Nc2ccc(F)cc2)C1` (stereo unspecified), 5.33%. With `Cc1ccc(NC(=O)C2CCCN(C(=O)NCc3ccccc3)C2)c(C)c1` (stereo unspecified), the inhibition was 5.67%. Regarding `CCOC(=O)CCCn1c(C)nc(=O)c(-c2ccccc2)c1C`, the inhibition was -2.8%. In the case of `CCCCCCC(=O)OCC(=O)c1ccc2c(c1)NC(=O)CO2` it was 4%. On to `COc1ccccc1NC(=S)N(CCN(C)C)C(C)c1ccncc1` (stereo unspecified), for which the inhibition was 4.01%. As for `O=S1(=O)N[C@@H](CC2CCCCC2)COc2cc(Br)ccc21`, the figure is 6.23%; as for `COCC(=O)Nc1cc(C)cn(Cc2cccc(C(F)(F)F)c2)c1=O`, 3.75%; as for `COc1ccc(CCNC(=O)c2[nH]c(C)c(C(C)=O)c2C)cc1`, 2.68%. As for `CN(c1ccccc1)S(=O)(=O)c1cccc(NC(=O)CSc2ncn[nH]2)c1`, the figure is 5.76%; as for `Cc1cc(Cl)ccc1OCC(=O)NCc1ccncc1`, 5.06%. In the case of `COc1ccc(OC)c(C(=O)N2CCCC(Nc3ccc(F)cc3)C2)c1` (stereo unspecified), the inhibition was 12.4%. As for `CC(C)c1ccc(NC2CCCN(C(=O)c3ccccc3-c3ncc[nH]3)C2)cc1` (stereo unspecified), the figure is 8.99%; as for `O=C(c1ccccc1-c1ncc[nH]1)N1CCCC(Nc2ccc(F)cc2)C1` (stereo unspecified), 2.49%; as for `COc1ccc(NC2CCCN(C(=O)c3ccc(OC)cc3OC)C2)cc1` (stereo unspecified), -1.47%.

Take `CC1CN(C(=O)CCNC(=O)c2ccc(Br)cc2)CC(C)O1` (stereo unspecified): the inhibition is 3.26%. In the case of `Cc1ccc(OCC(=O)O)c(-n2nc3ccccc3n2)c1` it was 9.25%.

Regarding `Nn1c(-c2cccc(O)c2)nnc1-c1cccc(O)c1`, the inhibition is -0.05%. Regarding `CC(C)CC(=O)NC(=S)Nc1ccc(N2CCN(C(=O)c3cccs3)CC2)cc1`, the inhibition was 9.14%. As for `COc1cccc(NC(=O)CNCc2ccccc2)c1`, the figure is 1.69%; as for `COC(=O)c1ccc(CNCC(=O)Nc2ccc(C(=O)OC)cc2)cc1`, -0.29%; as for `COc1ccc(CCNCC(=O)Nc2ccc(OC(F)(F)F)cc2)cc1OC`, 28.8%. In the case of `COc1ccc(CNCC(=O)Nc2cccc(S(N)(=O)=O)c2)cc1` it was 24.6%; in that of `CN1CCN(NS(=O)(=O)c2ccc(Cl)s2)CC1`, 13.4%. In the case of `CCn1c(SCC(=O)OCc2ccccc2)nc2c1c(=O)n(C)c(=O)n2C` it was -1.89%; in that of `CC(=O)Nc1ccc(NC(=O)c2nccnc2C(=O)O)cn1`, 2.3%; in that of `O=C(C(c1ccccc1)C(O)(c1ccccc1)c1ccccc1)N1CCOCC1` (stereo unspecified), -4.45%. Consider `CCNC(=S)N(CCc1c(C)[nH]c2ccccc12)Cc1cc(OC)c(OC)c(OC)c1`, for which the inhibition is 13.9%. As for `O=C(CSC1=N/C(=C/c2ccc(Cl)c(Cl)c2)C(=O)N1c1ccccc1F)NC1CC1`, the figure is 6.1%; as for `CN(C(=O)COC(=O)COc1ccc2ccccc2c1)c1ccccc1`, 5.73%; as for `COc1ccc(OC)c(S(=O)(=O)N2CCC(C(=O)N(C)Cc3ccccc3)CC2)c1`, 13.1%. Take `O=C(O)CCCn1c(=O)[nH]c2ccccc2c1=O`: the inhibition was 4.27%.

For the compound `CCC(C)n1c(SCc2ccc([N+](=O)[O-])cc2)nc2ccsc2c1=O` (stereo unspecified), the inhibition was 2.36%. Regarding `CC1CCN(CCCn2c(=S)[nH]c3c(sc4ccc([N+](=O)[O-])cc43)c2=O)CC1`, the inhibition was 17.7%. In the case of `CCC(C)n1c(=S)[nH]c2ccccc2c1=O` (stereo unspecified) it was 5.28%; in that of `COc1cccc(-c2cc3nc(C)cc(N4CCN(C(=O)c5ccoc5)CC4)n3n2)c1`, 13.9%.

Regarding `CCOc1ccc(/C=C(\C#N)C(=O)Nc2ccccn2)cc1`, the inhibition was -0.14%. As for `CCc1noc(C)c1C(=O)N1CCCC(N2CCN(c3cccc(Cl)c3)CC2)C1` (stereo unspecified), the figure is 8.33%; as for `C/C(=N\Nc1ccc([N+](=O)[O-])cc1)c1ccc(C#N)cc1`, -4.19%; as for `C/C(=N\Nc1ccc([N+](=O)[O-])cc1)c1cccc(N)c1`, 1.82%. In the case of `O=C(NCc1ccc(F)cc1)C1CCC(=O)N1C1CCCCC1` (stereo unspecified) it was -0.47%; in that of `COc1ccc(OC(=O)OCc2ccccc2)cc1`, 11.7%. For the compound `Cc1cc(CNC[C@H]2O[C@@H](n3ccc(N)nc3=O)[C@H](O)[C@@H]2O)no1`, the inhibition is 9.68%. In the case of `COc1cc2c(cc1CNC[C@H]1O[C@@H](n3ccc(N)nc3=O)[C@H](O)[C@@H]1O)OCO2`, the inhibition was 6.09%. In the case of `C=CCNc1nnc(Cc2ccc(F)cc2)c(=O)[nH]1` it was 4.71%.

`COc1cc2c(cc1NC(=O)c1cccc([N+](=O)[O-])c1)oc1ccccc12`: the inhibition is 1.77%. In the case of `O=C(c1ccc(F)cc1)N1CCN(Cc2ccccc2)CC1` it was 7.84%. As for `CN(CC(=O)N1CCN(Cc2ccccc2)CC1)S(=O)(=O)c1ccc(F)cc1`, the figure is -3.86%. In the case of `c1ccc(CN2CCN(C(c3ccccc3)c3ccccc3)CC2)cc1` it was 16.6%; in that of `OC(CN1CCN(Cc2ccccc2)CC1)c1ccc(F)cc1` (stereo unspecified), -1.4%; in that of `COc1ccccc1C1CCN(C(=O)c2cnn(-c3ccccc3)c2C)CC1`, 12.4%.

Regarding `O=C(Nc1ccc([N+](=O)[O-])cc1NC(=O)c1ccccc1)c1ccccc1`, the inhibition was 2.42%. As for `CCC(=O)Nc1ccccc1N1CCN(c2ccc(F)cc2)CC1`, the figure is 2.63%; as for `CCSc1nc2ccc(N3C(=O)C4C5C=CC(C5)C4C3=O)cc2s1` (stereo unspecified), -1.62%. As for `CN1CCC(=O)N([C@H](CSc2ccc(Br)cc2)Cc2ccccc2)CC1`, the inhibition is 1.09%. In the case of `COc1cc(OC)cc(C(=O)N2CCN(S(=O)(=O)c3ccc4c(c3)OCCO4)CC2)c1` it was 9.94%; in that of `COc1cccc(/C(C)=N/Nc2ccc(S(=O)(=O)N3CCCCC3)cn2)c1`, 7.29%.

For `C/C(=N\Nc1ccc(S(=O)(=O)N2CCCCC2)cn1)c1cccc(Br)c1`, the inhibition is 3.57%.

On to `CC(C)(C)OC(=O)NCCCC[C@H](NC(=O)c1nc[nH]c1C(=O)NC(c1ccccc1)c1ccccc1)C(=O)OC(C)(C)C`, for which the inhibition is 2.03%. In the case of `CCN(C(=O)COC(=O)c1cccc(-n2cnnn2)c1)C1CCCCC1`, the inhibition was 11.8%. As for `Cc1sc2ncn(CC(=O)N3CCN(c4ccccc4F)CC3)c(=O)c2c1S(=O)(=O)N1CCOCC1`, the figure is 2.91%.

For `COc1cc(NC(N)=S)c(OC)cc1Cl`, the inhibition was 10.5%. In the case of `COc1cc(Br)c(Br)cc1N` it was -1.7%; in that of `COc1ccc(-c2nnc(N)s2)cc1OC`, 5.29%; in that of `Cc1cc(Cc2ccc(N)c(C)c2)ccc1N`, 4.21%.

`COc1cc([N+](=O)[O-])ccc1N`: the inhibition is 0.84%. In the case of `Cc1ccc2c(N)c(C)ccc2c1` it was 12.7%. In the case of `Cc1cc([N+](=O)[O-])ccc1N`, the inhibition was -7.8%.

Regarding `Cc1ccc(C)c(N)c1`, the inhibition was 6.49%. In the case of `O=C(CSc1nccc(=O)[nH]1)NN(c1ccccc1)c1ccccc1` it was 11.2%; in that of `O=C(NCC(c1ccco1)N1CCN(c2ccccc2)CC1)C(=O)NC1CCCC1` (stereo unspecified), 4.87%; in that of `CCCCCN(C(=O)CCC(=O)OCc1cccc(C)c1)c1c(N)n(CCCC)c(=O)[nH]c1=O`, 5.1%. In the case of `O=C(CSc1nnc(COc2ccccc2)n1-c1ccccc1)c1cccs1` it was 15.1%. In the case of `CCOC(=O)c1nc(C)nc(Sc2n[nH]c(-c3ccccc3)n2)c1C` it was 9.53%; in that of `C/C(=N/OCC(=O)Nc1ccccc1)c1cccs1`, 6.14%. For the compound `CCCCc1ccc(NC(=O)CN(C)CC(=O)Nc2ccccc2Cl)cc1`, the inhibition was 11.5%.
